# Sampled rows, rich in hits. Any-hit rate of the full collection: about 0.97%.
# Mtb BioA inh: blocks M. tuberculosis BioA enzyme activity. 360,000 compounds, 0.096% hits. inhibition, % at 9.99 µM. purified M. tuberculosis BioA enzyme, plate reader; in the data active = inhibition above about 40%
# Rv3671c inh: Rv3671c (M. tuberculosis) protease inhibition; 320,000 compounds, 0.048% hits; inhibition, % at 5.96 µM; in the data active = inhibition above about 38%;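 note: extracellular domain of Rv3671c used as enzyme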
# Target sequence (P9WHR9 whole entry, looked up, the tested form may be a part): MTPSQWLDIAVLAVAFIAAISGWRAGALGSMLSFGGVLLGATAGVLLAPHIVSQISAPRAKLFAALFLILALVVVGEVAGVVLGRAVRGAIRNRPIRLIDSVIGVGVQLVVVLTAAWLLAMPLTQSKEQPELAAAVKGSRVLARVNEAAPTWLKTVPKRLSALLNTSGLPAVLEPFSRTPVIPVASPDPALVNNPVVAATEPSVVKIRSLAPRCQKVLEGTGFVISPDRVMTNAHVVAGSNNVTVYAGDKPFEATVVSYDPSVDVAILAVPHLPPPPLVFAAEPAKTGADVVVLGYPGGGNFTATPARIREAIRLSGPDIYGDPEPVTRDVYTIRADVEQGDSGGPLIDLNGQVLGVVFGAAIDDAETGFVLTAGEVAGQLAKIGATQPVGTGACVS
# FadD28 FP inh: M. tuberculosis FadD28 bisubstrate binding inhibition. FadD28 bisubstrate probe binding, fluorescence polarization. AID 588549. 360,000 compounds, 0.22% hits. inhibition, % at 12.5 µM; in the data active = inhibition above about 8.5%, passing the limit was not always enough
# TcdB GH inh: blocks C. difficile toxin B glycohydrolase activity; inhibition, % at 9.99 µM; P18177; AID 652162; TcdB glycohydrolase enzymatic assay, plate reader; 350,000 compounds, 0.24% hits; in the data active = inhibition above about 10%
# RecA intein inh: blocks M. tuberculosis RecA intein splicing | cell-free RecA intein splicing, fluorescence | inhibition, % (test concentration not listed) | 290,000 compounds, 0.75% hits | AID 2221; in the data active = inhibition above about 30%
# Mtb UGM inh: inhibitors of M. tuberculosis UDP-galactopyranose mutase. 320,000 compounds, 0.06% hits. AID 504406. purified UGM, fluorescence polarization probe displacement. inhibition, % at 10 µM; in the data active = inhibition above about 10%, passing the limit was not always enough
# Numbers stand for hits; i = inactive; nt = no result shown; ! = not confirmed by another sample.
SMILES,Mtb BioA inh,Rv3671c inh,FadD28 FP inh,TcdB GH inh,RecA intein inh,Mtb UGM inh
COc1ccccc1NC(=O)N[C@H]1CC[C@H](CCNS(=O)(=O)c2ccc(C)cc2)O[C@@H]1CO,nt,nt,nt,i,nt,nt
O=C(CCCN1C(=O)/C(=C\c2cccs2)SC1=S)Nc1ccc(O)cc1,nt,i,nt,i,67,i
C/C(=N\Nc1ccc(Cl)c(C(=O)O)c1)c1ccc[nH]1,nt,i,28,i,i,i
O=C(Nc1ccccc1)N[C@@H]1CC[C@H](CCNS(=O)(=O)c2cccc(F)c2)O[C@H]1CO,i,nt,nt,i,nt,nt
N=c1c2c(-c3ccccc3)c(-c3ccccc3)n(Cc3ccco3)c2ncn1CCCn1ccnc1,i,i,i,i,i,i
CCOC(=O)[C@@H]1[C@H]2COc3ccc(Br)cc3[C@@H]2N2C(=O)N(c3ccc(Br)cc3)C(=O)[C@]12C,i,i,i,13.8!,i,i
Cc1ccc(NC(=O)c2cccc(C(=O)Nc3ccc(C)cc3C(=O)O)c2)c(C(=O)O)c1,i,i,i,i,i,13.2
Nc1c(C(=O)NCCCc2ccccc2)c2nc3ccccc3nc2n1Cc1cccs1,i,i,i,nt,32.3,i
C/C=C/c1cnc2c(c1)C(=O)N([C@@H](C)CO)C[C@H](C)[C@@H](CN(C)C(=O)NC1CCCCC1)O2,i,nt,nt,i,nt,nt
Cc1c(C(N)=O)c(-c2ccccc2)nn1-c1ccccc1,nt,i,i,nt,i,i
O=C1NN(c2ccc(F)c(Cl)c2)C(=O)/C1=C\c1cccc(OC(=O)c2cccs2)c1,i,i,25.8,nt,i,i
Cc1nc2ccccn2c1-c1ccnn1S(=O)(=O)c1ccc(F)cc1,i,i,i,15,i,i
C=CCc1c(C)nc(SC)nc1Nc1ccc(C(C)=O)cc1,54,i,i,nt,i,i
Cc1noc(C)c1NC(=O)N(C)C[C@@H]1OCCCC[C@@H](C)Oc2ccc(NS(=O)(=O)c3ccc(F)cc3)cc2C(=O)N([C@H](C)CO)C[C@@H]1C,i,nt,nt,i,nt,nt
Cc1ccc(S(=O)(=O)NCC[C@@H]2CC[C@@H](NC(=O)c3cccc(F)c3)[C@H](CO)O2)cc1,i,nt,nt,i,nt,nt
CCOc1cc(/C=C(\C#N)C(=O)Nc2cccc(C(=O)O)c2)ccc1OCc1ccccc1Cl,i,i,i,i,nt,i
O=C(O)CCNc1ccc(NCCC(=O)O)c2c1C(=O)c1ccccc1C2=O,nt,i,10,i,i,i
COc1ccccc1NS(=O)(=O)c1cccc(NC(=O)Nc2ccc(Cl)cc2)c1,nt,i,31.3,i,i,i
N#C/C(=C\c1ccc(N2CCOCC2)o1)C(=O)Nc1ccc(O)cc1,i,i,i,19.5,nt,i
O=[N+]([O-])c1cc(C(F)(F)F)ccc1NCCc1c[nH]c2ccccc12,nt,i,i,nt,i,i
CCCN(C)C[C@@H]1Oc2cc(C#CC3CCCC3)ccc2S(=O)(=O)N([C@@H](C)CO)C[C@@H]1C,i,nt,nt,i,nt,nt
O=C(CCl)Nc1cc(S(=O)(=O)N2CCCCCC2)ccc1Cl,nt,i,i,nt,67,i
CC(C)NC(=O)N(C)C[C@H]1Oc2ncc(C#CC3CCCC3)cc2C(=O)N([C@@H](C)CO)C[C@H]1C,i,nt,nt,i,nt,nt
CO[C@H]1CN(C)C(=O)c2ccc(NC(=O)Nc3cc(F)ccc3F)cc2OC[C@H](C)N(C(=O)c2cnccn2)C[C@@H]1C,i,nt,nt,nt,nt,nt
Cc1cc(O)ccc1NC(=O)c1ccccc1,nt,i,i,12.1,i,i
SMILES,Mtb BioA inh,Rv3671c inh,FadD28 FP inh,TcdB GH inh,RecA intein inh,Mtb UGM inh
Cn1c(=O)c(N)c2c3c(c(Br)ccc31)C(=O)c1ccccc1-2,i,i,i,i,i,14.7
Cn1c(=O)c(NC2CCCCC2)c2c3c(cccc31)C(=O)c1ccccc1-2,nt,nt,i,i,nt,nt
O=C(Nc1scc(-c2ccccc2)c1C(=O)O)c1ccccc1Cl,i,i,i,i,i,i
C#Cc1ccc([C@@H]2C=C(C(=O)N3CCCCCCC3)O[C@H](OCC)[C@H]2CCCO)cc1,nt,nt,nt,i,nt,nt
CCCc1[nH]nc2c1C(c1ccc(OCCN3CCOCC3)c(OCC)c1)C(C#N)=C(N)O2 (stereo unspecified),i,i,i,nt,44,i
Cc1cc(=O)oc2c(N)c(O)ccc12,i,i,i,11.6,nt,i
CN(C)c1ccc2nc3c(=O)[nH]c(=O)nc-3n(CC(O)C(O)C(O)CO)c2c1 (stereo unspecified),i,i,i,i,i,61
CCNC(=O)C[C@@H]1CC[C@H]2[C@@H](COc3ccc(NC(C)=O)cc3C(=O)N2C)O1,i,nt,nt,15.8,nt,nt
O=C1NC(=O)N(Cc2ccc(F)cc2)C(=O)/C1=C\c1ccc([N+](=O)[O-])s1,i,i,28.5,i,i,i
CC(C)NC(=O)N(C)C[C@H]1OCCCC[C@H](C)Oc2ccc(NC(=O)c3ccccc3)cc2C(=O)N([C@H](C)CO)C[C@@H]1C,i,nt,nt,i,nt,nt
CO[C@H](CN(C)Cc1cc(F)ccc1F)[C@@H](C)CN(C(=O)Nc1ccc(F)cc1)[C@@H](C)CO,i,nt,nt,i,nt,nt

# Assay outcomes as filed in PubChem BioAssay.
